Shown are actives, neighbours in structure and some others; about 21% of the full set was active somewhere.
NS1 function inh: qHTS Assay for Inhibitors of Influenza NS1 Protein Function | 270,000 compounds, 0.4% hits | Potency, µM (series often up to 46.1 µM), for inactives: at the top dose activity, positive = more growth; further: potency means the concentration at half of the fitted maximal effect; actives are rising curves; nearly all actives have a fitted effect of over 50% in size
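Compounds were scored for reversing the slow growth caused by influenza A NS1 in S. cerevisiae, measured by optical density at 600 nm. Assay medium contained 2% galactose at pH 6.0; NS1-free yeast of the same strain were the positive control.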
Pf growth 96h: Primary qHTS for delayed death inhibitors of the malarial parasite plastid, 96 hour incubation. P. falciparum luciferase reporter growth, 96 h. Potency, µM (doses to about 28.7 µM), for inactives: at the top dose activity change, negative = inhibition, most hits filed as inhibitors. 320,000 compounds, 6.9% hits; active means well fitted inhibition curve with a large enough effect; inconclusive means small, poorly fitted or top-dose-only effect, or another doubt; inactive means no such curve, though single readings can be large or run the other way; further: potency means the concentration at half of the fitted maximal effect; on the % scale 0 is the no-effect control and ±100 the full control effect
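Luminescence readout: decreased luciferase signal marks inhibited growth of reporter-expressing P. falciparum in infected red cells (2% hematocrit, 0.05% parasitemia final), exposed to compound two generations (96 h, 37 C, 5% CO2).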
Pf growth 48h: Primary qHTS for delayed death inhibitors of the malarial parasite plastid, 48 hour incubation | P. falciparum luciferase growth in erythrocytes, 48 h | Potency, µM (series often up to 28.7 µM), for inactives: at the highest dose activity change, negative = inhibition, most hits filed as inhibitors | 310,000 compounds, 5.9% hits; active means well fitted inhibition curve with a large enough effect; inconclusive means small, poorly fitted or top-dose-only effect, or another doubt; inactive means no such curve, though single readings can be large or run the other way; further: potency means the concentration at half of the fitted maximal effect; on the % scale 0 is the no-effect control and ±100 the full control effect
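First compound was added to culture medium, then infected red cells at 0.1% parasitemia and 2% hematocrit (final). After incubation at 37 C under 5% CO2, luciferase detection reagent was dispensed and light output recorded.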
Cycloheximide cs: Cycloheximide Counterscreen for Small Molecule Inhibitors of Shiga Toxin | cell reporter, cycloheximide protein synthesis inhibition counterscreen | max response, % | 300,000 compounds, 12% hits | AID 2314, 2010; in the data active means max response mostly above about 13%, no sharp cut-off; inactive means mostly below about 14%; further: read at 38.3 µM for the half of the compounds with a filed dose; 0% is about no effect
SARS PLpro yeast: qHTS of Yeast-based Assay for SARS-CoV PLP | S. cerevisiae expressing SARS-CoV PLpro, growth rescue | 330,000 compounds, 0.19% hits | AID 485353, 2010 | Potency, µM (top dose mostly 32.9 µM), without a hit: at the top dose activity, positive = growth rescue, usual class: activators; further: potency means the concentration at half of the fitted maximal effect; 0% is about no effect; nearly all actives have a fitted effect of over 55% in size
Shiga inhibitor: A qHTS for Small Molecule Inhibitors of Shiga Toxin; Vero cells, Shiga toxin protein synthesis inhibition reporter; inhibition, % at 38.7 µM; 290,000 compounds, 9.2% hits; in the data active means inhibition mostly above about 28%, no sharp cut-off; inactive means mostly below about 43%; further: 0% is about no effect
* = called active by the depositor; [ ] = remark or other dose. Unless noted, the call rests on the fitted dose curve.

Results for CCOc1ccc(NCc2cccn2-c2nnc(N3CCC(C(=O)NCCCN4C(C)CCCC4C)CC3)s2)cc1 (configuration not stated) ?
NS1 function inh: -17%; Pf growth 96h: -22%; Pf growth 48h: inconclusive; Cycloheximide cs: 9; SARS PLpro yeast: 1%; Shiga inhibitor: 17

Results for CCOC(=O)c1nn(-c2ccccc2)cc1O ?
NS1 function inh: 0%; Pf growth 96h: 91%; Pf growth 48h: 65%; Cycloheximide cs: 23*; SARS PLpro yeast: -1%; Shiga inhibitor: 55*

How did COCCN1C(=O)C(=O)/C(=C(/O)c2ccc(S(=O)(=O)N3CCCCC3)cc2)C1c1ccc(OC)cc1 (configuration not stated) do in these assays?
NS1 function inh: -6%; Pf growth 96h: -11%; Pf growth 48h: 22%; Cycloheximide cs: -1; SARS PLpro yeast: 9%; Shiga inhibitor: -9

How did CCCSc1nnc(Nc2ccccc2C)s1 do in these assays?
NS1 function inh: -14%; Pf growth 96h: 101%; Pf growth 48h: 58%; Cycloheximide cs: 62*; SARS PLpro yeast: -4%; Shiga inhibitor: 63*

How did Cc1ccc(C(=O)NNC(=O)Cc2cccs2)cc1 do in these assays?
NS1 function inh: 10%; Pf growth 96h: 45%; Pf growth 48h: 54%; Cycloheximide cs: 20*; SARS PLpro yeast: 6%; Shiga inhibitor: 29

What do the screens show for `O=C(Nc1ccccc1F)c1ccc(CSc2ncccn2)cc1`?
NS1 function inh: 1%; Pf growth 96h: inconclusive; Pf growth 48h: 332%; Cycloheximide cs: 30*; SARS PLpro yeast: -1%; Shiga inhibitor: 86*

Results for Cc1ccc(C(c2nnnn2C2CCCC2)N2c3ccccc3CC2C)cc1 (configuration not stated) ?
NS1 function inh: 4%; Pf growth 96h: inconclusive; Pf growth 48h: 13µM*; Cycloheximide cs: 13; SARS PLpro yeast: -38%; Shiga inhibitor: 22

How did N#Cc1ccc(CSc2nnc(-c3ccncc3)o2)cc1 do in these assays?
Pf growth 96h: 114%; Pf growth 48h: -4%; Cycloheximide cs: -2; SARS PLpro yeast: 0%; Shiga inhibitor: -5

What do the screens show for `O=C(NC(=S)Nc1ncc(Br)cc1Br)c1ccccc1`?
NS1 function inh: 0%; Pf growth 96h: 2%; Pf growth 48h: 129%; Cycloheximide cs: 35*; SARS PLpro yeast: -19%; Shiga inhibitor: 94*

What do the screens show for `COc1c(C)cccc1C(=O)NC(=S)Nc1ccccc1N1CCCC1`?
NS1 function inh: 19%; Pf growth 96h: inconclusive; Pf growth 48h: inconclusive; Cycloheximide cs: 30*; SARS PLpro yeast: -3%; Shiga inhibitor: 12

Results for COc1ccc(C(=O)NC2CCN(Cc3c(F)cccc3Cl)CC2)cc1OC ?
NS1 function inh: 4%; Pf growth 96h: -26%; Pf growth 48h: -17%; Cycloheximide cs: -1; SARS PLpro yeast: 5%; Shiga inhibitor: -8

Results for N/C(=N\OC(=O)c1cccc(Cl)c1)c1cccnc1 ?
NS1 function inh: 5%; Pf growth 96h: -16%; Pf growth 48h: -19%; Cycloheximide cs: 47*; SARS PLpro yeast: -22%; Shiga inhibitor: 99*

Results for CCN(C(=O)COc1ccc2ccc(=O)oc2c1)C1CCCCC1 ?
SARS PLpro yeast: -1%

What do the screens show for `S=C(NCCc1ccccc1)Nc1cnc2ccccc2c1`?
Pf growth 96h: 26%; Pf growth 48h: 0%; Cycloheximide cs: 31*; SARS PLpro yeast: -1%; Shiga inhibitor: 61*

How did O=C(c1ccc(-c2ccccc2)cc1)N1CCN(c2ccccc2F)CC1 do in these assays?
NS1 function inh: -22%; Pf growth 96h: -19%; Pf growth 48h: 10%; Cycloheximide cs: 2; SARS PLpro yeast: -11%

Results for S=C(NCC1CCCO1)Nc1ccc(Cl)c(Cl)c1 (configuration not stated) ?
NS1 function inh: 7%; Pf growth 96h: 3%; Pf growth 48h: 34%; Cycloheximide cs: 13; SARS PLpro yeast: 0%; Shiga inhibitor: 50*

How did Cc1ccc(C(=O)NCCNC(=O)c2ccco2)cc1C do in these assays?
NS1 function inh: 4%; Pf growth 96h: 20%; Pf growth 48h: 9%; Cycloheximide cs: -3; SARS PLpro yeast: -1%; Shiga inhibitor: -4

What do the screens show for `Cc1cc(C)cc(Cn2ncc(Cl)c(Cl)c2=O)c1`?
NS1 function inh: -12%; Pf growth 96h: -27%; Pf growth 48h: 12%; Cycloheximide cs: 36*; SARS PLpro yeast: -45%; Shiga inhibitor: 35

Results for Cc1ccc(CN2CCN(/N=C/c3ccc(C)s3)CC2)cc1 ?
NS1 function inh: 6%; Pf growth 96h: inconclusive; Pf growth 48h: 19%; Cycloheximide cs: -3; SARS PLpro yeast: 3%; Shiga inhibitor: -14

What do the screens show for `CCc1cc(=O)oc2c3c(cc(OCC(=O)NCc4cccnc4)c12)OC(C)(C)CC3`?
NS1 function inh: -12%; Pf growth 96h: inconclusive; Pf growth 48h: 9.3µM*; Cycloheximide cs: 7; SARS PLpro yeast: 10%; Shiga inhibitor: 13

How did COc1ccc(-c2cc3cc(OC)c(OC)cc3cn2)cc1 do in these assays?
SARS PLpro yeast: -5%

How did CN(C)c1ccc(/C=N/NC(=O)C2CC2c2ccccc2)cc1 (configuration not stated) do in these assays?
NS1 function inh: -5%; Pf growth 96h: 13%; Pf growth 48h: -9%; Cycloheximide cs: 11; SARS PLpro yeast: -1%; Shiga inhibitor: 6

What do the screens show for `Cc1ccc(NC(=O)c2cc(N3C(=O)C=CC3=O)ccc2N2CCOCC2)cc1Cl`?
NS1 function inh: -48%; Pf growth 96h: 9%; Pf growth 48h: 9%; Cycloheximide cs: -6; SARS PLpro yeast: -87%; Shiga inhibitor: -9

What do the screens show for `Cc1cnc(NC(=O)COc2ccccc2)s1`?
NS1 function inh: -3%; Pf growth 96h: 235%; Pf growth 48h: 146%; Cycloheximide cs: 59*; SARS PLpro yeast: 1%; Shiga inhibitor: 110*

Results for N#C/C(=C\c1ccncc1)C(N)=O ?
NS1 function inh: 6%; Pf growth 96h: 7%; Pf growth 48h: 22%; Cycloheximide cs: -7; SARS PLpro yeast: 0%; Shiga inhibitor: -2

High-throughput results (PubChem BioAssay)
